# Measured values reported in PubChem BioAssay (NCI).
# The panel holds about 83,000 compounds, 20% with a hit somewhere; the sample as a whole holds those more often.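 Results are percent growth after 48 hours of single-concentration exposure. 100 means growth as in untreated cells, lower positive values show inhibition; negative values down to -100 show cell death.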 Activity calls are given as the source filed them. How the source made its calls: active means growth percent below 10; inactive means the rest.
# Tested on: NCI-H522 lung
# Assay: NCI-60 one-dose screen, 48 h (100 = growth as untreated, 0 = no growth, -100 = all killed)
# Details: 10 µM unless noted
row,Structure (SMILES),growth
1,CC/C(=C(\c1ccc(Cl)cc1)c1ccc(OCCN2CCCCC2)cc1)c1ccc(O)cc1,58.1% (inactive)
2,CCOC(=O)c1[nH]cc2c1CCc1sc(Nc3ccccn3)nc1-2,66.2% (inactive)
3,COc1cc(-c2ccc(-c3ccc(C(=N)N)cc3)s2)cc(OC)c1OC,62.4% (inactive)
4,CN(C)c1ccc([C@@H](C(=O)Nc2cccc([N+](=O)[O-])c2)N(C(=O)c2cc3ccccc3[nH]2)c2cccc([N+](=O)[O-])c2)cc1,92.3% (inactive)
5,Cc1cccc(NC(=O)N/C(N)=N/c2nc3ccccc3s2)c1,16% (inactive)
6,CN(C)c1ccc(/C=N\NC(=O)c2ccc3nc(-c4ccc(Cl)cc4)[nH]c3c2)cc1,96.1% (inactive)
7,C=C1SC(=Nc2ccccc2Cl)N(C(=O)c2sc3ccccc3c2Cl)C1(C)C,91.6% (inactive)
8,CC[C@@H](C(=O)[C@@H](C)[C@@H](O)[C@H](C)[C@@H]1O[C@@H]([C@@H](CC)C(=O)ONC(=O)c2ccccc2O)CC[C@@H]1C)C1O[C@]2(C=CC(=O)[C@]3(CC[C@@](C)([C@H]4CC[C@](O)(CC)[C@H](C)O4)O3)O2)[C@H](C)C[C@@H]1C (stereo not given in full),23.9% (inactive)
9,Cc1ccc(NC(=O)c2cc3ccccc3cc2O)c(C)c1,-1.58% (active)
10,CCN(CC)CCOc1ccc2c(-c3ccccc3)c(-c3ccc(OC)cc3)c(=O)oc2c1,66.8% (inactive)
11,CCOC(=O)C1=C(CC(O)c2ccc(OC)cc2OC)NC(=O)NC1c1ccccc1 (stereo not given),98.5% (inactive)
12,COc1nc(/C=C\Nc2ccc3c(c2)OCCOCCOCCOCCO3)nc(OC)n1,109% (inactive)
13,Cc1c(O)cc(-c2cnc(N/N=C/c3ccccc3)s2)c(O)c1C,82.3% (inactive)
14,CCCCO[C@@H]1C=C2[C@H]3CC(C)(C)C(=O)C[C@]3(C(=O)O[C@@H]3O[C@H](CO[C@@H]4O[C@H](CO)[C@@H](OC5OC(C)C(O)C(O)C5O)[C@H](O)[C@H]4O)[C@@H](O)[C@H](O)[C@H]3O)CC[C@@]2(C)[C@]2(C)CC[C@H]3C(C)(C)C(=O)CC[C@]3(C)[C@@H]12 (stereo not given in full),67.9% (inactive)
15,O=CN1N=C(c2cccc(Nc3ccnc4cc(Cl)ccc34)c2)CC1c1ccc(Cl)cc1 (stereo not given),-17.4% (active)
16,CCCCCCCCn1ccc2cc(NC(=O)CN3CCN(c4cc(C)nc(Cl)n4)CC3)ccc21,76.2% (inactive)
17,O=C1Nc2ccccc2/C1=N/N1C(=O)CN(CCCl)C1=O,89.7% (inactive)
18,CCOc1ccc(/C=C/C(=O)c2cccc(OCCCOc3cccc(C(=O)/C=C/c4ccc(OCC)cc4)c3)c2)cc1,74% (inactive)
19,C=C1C(=O)O[C@H]2[C@H]1CC/C(COC(=O)NCc1ccc(Cn3c(=O)sn(-c4ccc(I)cc4)c3=O)cc1)=C\CC[C@@]1(C)O[C@@H]21,2.14% (active)
20,O=C1/C(=C/c2c[nH]c(=O)[nH]c2=O)SC(=S)N1Cc1ccccc1,90.7% (inactive)

row,Structure (SMILES),growth
1,Nc1nc(N(Cc2ccccc2)c2ccccc2)c2cn[nH]c2n1,90.1% (inactive)
2,CC(C)NS(=O)(=O)/N=C1\NC(=O)NC1=C(Cl)Cl,54.2% (inactive)
3,COc1cc2c(cc1OCCCN1CCN(C(=S)SCCC(C#N)(c3ccccc3)c3ccccc3)CC1)N=C[C@@H]1CCCN1C2=O,-48.3% (active)
4,O=c1cc(CP(=O)(O)O)c2cc(O)c(-c3ccccc3)cc2o1,94.7% (inactive)
5,O=S(=O)(Nc1ccc2ccccc2c1)c1ccc(-c2cnc(C3CC3)o2)cc1,-0.255% (active)
6,N=C(N)c1ccc(OCCSCCOc2ccc(C(=N)N)cc2)cc1,48.5% (inactive)
7,Fc1ccc(/C=C/[C@@H]2C[C@@H](F)CCO2)cc1,91% (inactive)
8,COC(=O)[C@@]12CC=C(C)[C@]3(C[C@H](c4ccoc4)OC3=O)[C@H]1C=C[C@@H](O)[C@@]2(O)C(=O)OC,66.3% (inactive)
9,O=c1oc2c(cc1-c1ccccc1)c(=O)[nH]c1ccccc12,94.2% (inactive)
10,COc1ccc(C/C(C)=C(\c2ccc(O)cc2)c2ccc(OCCN3CCCCC3)cc2)cc1,87.7% (inactive)
11,CNC(=O)c1cc(Oc2ccc3c(c2)sc2nc(-c4ccc(NC(=O)[C@@H](NC(=O)OC)C(C)C)cc4)cn23)ccn1,43.6% (inactive)
12,Nc1[nH]nc2nc(-c3ccccc3)n3c4ccccc4nc3c12,82.7% (inactive)
13,N#Cc1ccccc1-c1ccc(CN2C(=O)S/C(=C\c3ccc(Br)cc3)C2=O)cc1,94.8% (inactive)
14,C=C1CC[C@@H]2C(C)(C)[C@H](O)CC[C@@]2(C)[C@@H]1COc1ccc2ccc(=O)oc2c1,32.8% (inactive)
15,COc1cc2ncnc(Nc3ccc(S(=O)(=O)Nc4nccs4)cc3)c2cc1OCCCN1CCCC1,94.1% (inactive)
16,Cc1cc(O)c(=O)cc2c1C[C@H]1CC(C)(C)/C=C/C[C@]3(C)Oc4cc(=O)c(O)cc(C)c4C[C@H]3C[C@H](O)[C@@]1(C)O2,-24.9% (active)
17,COc1ccc2[nH]cc(-c3nonc3-c3c[nH]c4ccc(Br)cc34)c2c1,8.48% (active)
18,COc1cc2c(c(OC)c1OC)C(=O)CC(c1cccc(C(=O)Nc3ccccc3Br)c1)O2 (stereo not given),69.9% (inactive)
19,NS(=O)(=O)c1ccc(C(=O)N=Nc2c(O)[nH]c3ccc(Cl)cc23)cc1,89.3% (inactive)
20,CCCN(CCSSCCNc1nc(N(C)O)nc(N(C)O)n1)c1nc(N(C)O)nc(N(C)O)n1,65.1% (inactive)
